Experimental findings from ChEMBL document CHEMBL3988442, “University of Dundee, Small-Polar-MMV Screening Library” (2021) are described below.

SMILES strings stand for the structures. In all, about 48,000 compounds went through this assay and about 13,000 (27%) showed an effect of 50% or more. Some of the results follow.

The test system of this experiment is Wolbachia pipientis. As to the kind of experiment: Anti-Wolbachia Cell-Based Screen. It is filed as functional. Also on record: scale not given: in the data most compounds retested in dose-response had high values. To be noted: 5 µM.
Regarding `COC(C)c1cccc(NC(=O)N(CCC#N)Cc2ccccn2)c1` (stereo not drawn), the “Percent Effect” value is recorded as 1.571%. Regarding `CCc1cnc(C)nc1N1CCN(C(N)=O)CC1`, the “Percent Effect” value is -3.33%. With `COCCc1noc(CNC(C)(CO)C2CCCCC2)n1` (stereo not drawn) the figure was 130.3%; with `Cc1ccnc(CC(C)N(C)c2cc(CN)nc(C)n2)c1` (stereo not drawn), -4.516%; with `COCCn1ccc2cc(NC(=O)COC)ccc21`, 1.286%. In the case of `CS(=O)(=O)c1cccc(S(=O)(=O)NCCCN2CCNC(=O)C2)c1`, the “Percent Effect” value was 4.336%. The result for `O=C(c1ccc2c(c1)CCC2)N1CCCCC1C1OCCO1` (stereo not drawn) reads -21.29%; that for `O=C(NCc1cc(Cl)ccn1)NCc1ccco1`, -0.04027%; that for `COc1cc(C)nc(N2CCN(C(=O)CN(C)C3CC3)CC2)n1`, -6.068%. As to `O=C(Nc1ccncc1)NC1CCN(c2ccccc2Cl)C1=O` (stereo not drawn), the “Percent Effect” value was 1.637%. Turning to `CNc1cncc(C2CCCN2Cc2cccc(C)n2)n1` (stereo not drawn), the “Percent Effect” value worked out at 107%.

For `COCCN(C)CCN1CC2(CCN(C3CCSC3)CC2)OC1=O` (stereo not drawn), the “Percent Effect” value is on record as -12.17%. On to `Cc1ccc(CC(=O)Nc2ccc(CS(C)(=O)=O)c(F)c2)cc1`, for which the “Percent Effect” value came out at -3.383%. On to `COc1cc(C(=O)NCC2CC2)nc2c(C)cc(F)cc12`, for which the “Percent Effect” value is given as 82.93%. As to `CNC(=O)[C@@H](C1CCCCC1)N1CCC[C@H]1C(=O)NCCN1CCCC1.Cl.Cl`, the “Percent Effect” value is reported as 1.393%. The result for `O=C(NCCCF)Nc1ccc2nc(N3CCOCC3)oc2c1` reads 0.7918%; that for `Cc1cccc(CNC[C@H]2Cn3cc(-c4ccccc4)nc3CO2)n1`, -23.05%; that for `Cc1cc(CNS(C)(=O)=O)ccc1N(C)C`, 110.2%. On to `CC(C)N(C)C(=O)C1=NOC2(CCN(C(=O)c3ccc(Cl)cc3)C2)C1` (stereo not drawn), for which the “Percent Effect” value is reported as -15.34%. The result for `CC(C)n1ccnc1C1CCN(C(=O)c2ccccc2)CC1` reads 1.199%; that for `CN(C1CCN(c2ccccn2)CC1)S(=O)(=O)c1ccccc1F`, -17.13%; that for `CC(C)(C)n1ncc2c(=O)[nH]c(N3CCC4(CCCCC4)C3)nc21`, -1.553%.

As for `CC(C)(C)N1CC(c2ncc(-c3ccc4c(c3)OCCO4)[nH]2)CC1=O` (stereo not drawn), the “Percent Effect” value is -4.995%. As for `FC(F)(F)c1ccc2nc([C@H]3CCN(C4CCOCC4)C3)[nH]c2c1`, the “Percent Effect” value is recorded as -2.136%. For `Cc1ccc(N2CCCN(C(=O)c3cccc4c3ccn4C)CC2)nn1`, the “Percent Effect” value amounted to -26.18%. The result for `Cc1noc(C)c1CN(C)c1ncnc2onc(C)c12` reads 10.95%; that for `N#Cc1ccc(CNC2CCN(CCc3ccncc3)CC2)cc1`, -19.98%.

Consider `Cc1c[nH]nc1C1CN(c2cnccn2)CCO1` (stereo not drawn), for which the “Percent Effect” value is 155.2%. For the compound `O=C(Cc1ccsc1)N1C[C@H]2CCC[C@@]2(COCc2ccccn2)C1`, the “Percent Effect” value is reported as 101.3%.

In the case of `Cc1noc(CN(C)CC2CCN(CCO)CC2)n1`, the “Percent Effect” value is given as 3.042%. The result for `CC(=O)NCCC1CCCCN1C(=O)c1cccc(CCC(C)(C)O)c1` (stereo not drawn) reads 90.48%. As for `O=C(CC1CSc2nccc(=O)n21)NCc1cc(-c2ccco2)on1` (stereo not drawn), the “Percent Effect” value is given as -4.448%.

`COC(=O)CCNC(=O)c1cccc(C(=O)N(C)c2ccccc2)c1`: the “Percent Effect” value was 2.44%. With `O=C(Nc1cnc2n1CCCC2)c1cccc(NC(=O)C2CCCC2)c1` the figure was 10.86%; with `CCS(=O)(=O)N1CCC2(CCCN(Cc3cc(OC)ccc3F)C2)C1` (stereo not drawn), -8.238%; with `COc1ccc(C2(NCc3noc(C4CC4)n3)CCOCC2)cc1`, -5.013%. Take `CC(CN1CCC2(CC1)c1nc[nH]c1CCN2S(C)(=O)=O)C(F)(F)F` (stereo not drawn): the “Percent Effect” value turned out to be -8.098%. With `CC(C(=O)N1CCCC1)n1nc(-c2cccs2)cc(N)c1=O` (stereo not drawn) the figure was 96.9%; with `CN1CCN(c2ccc3ccc(C(=O)N4CCCO4)cn23)CC1.O=C(O)C(F)(F)F`, 0.4274%. The result for `N#CCCNC(=O)CN1CCC(c2cc3ccccc3[nH]2)CC1` reads 7.04%; that for `COCCN(Cc1ccncc1)C(=O)C1COc2ccccc2C1` (stereo not drawn), -25.57%. The result for `CCN(C)S(=O)(=O)NCC1(c2cccc(Br)c2)CC1` reads 0.1722%; that for `Cn1ncc2c(=O)[nH]c(N3CCN(C(=O)c4ccsc4)CC3)nc21`, 8.888%.

As to `CC(C)N1CCCC1c1nc(N(C)C)ncc1I` (stereo not drawn), the “Percent Effect” value is on record as 51.47%. As to `CN(c1ncccc1CNC(=O)c1csnn1)C1CCCCC1`, the “Percent Effect” value is recorded as 20.86%. In the case of `Cc1ccc(CN2CCn3c(CN(C)C(C)C)cnc3C2)s1.O=C(O)C(F)(F)F.O=C(O)C(F)(F)F`, the “Percent Effect” value is given as 102.4%. Consider `COCC1CN(Cc2cccc(C#N)c2)Cc2nccn2C1` (stereo not drawn), for which the “Percent Effect” value was found to be 107.2%. The result for `CN(C)C[C@@H]1CN(C(=O)Cc2ccccc2)C[C@@H]1CO` reads -32.78%; that for `O=C(C1CCC1)N1CCCC1c1nnc2n1CCCCC2` (stereo not drawn), -4.579%; that for `O=C(C1CCC2(CCN(CC3CCOCC3)CC2)O1)N1CCCCO1.O=C(O)C(F)(F)F` (stereo not drawn), -16.72%. The result for `Cc1cc(-c2cnn(C)c2)ccc1OCC(N)=O` reads 1.914%. Take `O=C(N[C@@H]1CNCCC[C@H]1O)c1ccc(OCc2ccccc2)cc1`: the “Percent Effect” value was -1.908%. Take `COc1cccc(S(=O)(=O)CCN2CCC3(CC2)OCCO3)c1`: the “Percent Effect” value is on record as -7.046%. `CCc1nc(C)sc1CN1CC[C@](C)(O)[C@H](C)C1`: the “Percent Effect” value stood at 84.46%. The result for `CCOCC(=O)N1CCC(C2CCN(Cc3ccc(Cl)cc3)C2)CC1` (stereo not drawn) reads -8.468%; that for `Cc1cc(C)n(CC2CCCCN2CC(=O)Nc2cccnc2)n1` (stereo not drawn), -5.388%; that for `O=C(O)C(F)(F)F.O=C1CC[C@H]2[C@H](CCN2C(=O)C2CCOCC2)N1Cc1ccncc1`, 25.13%. `NC(=O)N1CCCC(C(=O)NCc2noc(Cc3ccccc3)n2)C1` (stereo not drawn): the “Percent Effect” value amounted to 9.14%. The result for `O=C([C@H]1CCCO1)N1CC[C@@H](O)[C@@H]1Cc1ccccc1` reads 97.77%. With `Cn1nc(CNC(=O)C2CCC2)cc1C1CC1` the figure was 172.6%; with `CC(NCc1cnc(C2CCC2)s1)c1ccccc1-n1cccn1` (stereo not drawn), -10.15%; with `CC(C(=O)N1CCc2ccccc2C1)N(C)Cc1cscn1` (stereo not drawn), -9.272%. With `CC(C)N1CC(C(=O)NCCOc2ccc3c(c2)OCO3)CC1=O` (stereo not drawn) the figure was 7.499%; with `O=C1N[C@@H]2CCN(C(=O)c3ccccc3)[C@@H]2C(=O)N1c1ccc(F)cc1`, 9.769%. With `Cc1cc(N(C)C)nc(N2CC(n3cccn3)C2)n1`, the “Percent Effect” value is reported as -0.4027%. With `O=C(NCCO)C1(CC2CC(c3ccc(F)cc3)=NO2)CCOCC1` (stereo not drawn) the figure was 103.4%; with `COCCn1cc2c(n1)C(CNS(C)(=O)=O)OCC2` (stereo not drawn), 95.37%. With `CCCC1(CO)CCCN(C(=O)CNC(C)=O)C1` (stereo not drawn) the figure was 72.22%; with `CS(=O)(=O)N1CCOCC2(CN(Cc3ccsc3)CCO2)C1.O=C(O)C(F)(F)F` (stereo not drawn), -5.064%. Regarding `COc1c(CNCC(O)c2cccc(F)c2)c(C(C)C)nn1C` (stereo not drawn), the “Percent Effect” value is on record as 6.756%. Take `CCN(C)c1ccc(CNC(=O)c2ccc(NC(N)=O)cc2)cc1F`: the “Percent Effect” value is recorded as -59.71%. Regarding `O=C(c1ccsc1)N1CC(c2nc(-c3ccc[nH]c3=O)no2)C1`, the “Percent Effect” value was -1.062%.

On to `CC(=O)Nc1nc(C2CCN(C(=O)Cc3ccccc3)CC2)cs1`, for which the “Percent Effect” value amounted to 87.03%. For `CN1CCCN(C(=O)c2cccn2-c2ccc3c(c2)OCCO3)CC1`, the “Percent Effect” value was 88.31%. As for `CCC(C(=O)NCc1ccncc1)N(c1cccc(Cl)c1)S(C)(=O)=O` (stereo not drawn), the “Percent Effect” value is -1.901%. Turning to `CN(Cc1cn2c(n1)CN(C(=O)C1CCOCC1)CC2)Cc1ccco1`, the “Percent Effect” value is reported as -9.912%. With `O=C(Nc1cc(N2CCOCC2)ncn1)c1cnccn1` the figure was -2.836%; with `NC(=O)C1CCN(S(=O)(=O)c2cnn(-c3ccccc3)c2)C1` (stereo not drawn), -1.203%. As to `Cc1cc(C)nc(CN(C)C(=O)C(c2cccnc2)N2CCCC2)c1` (stereo not drawn), the “Percent Effect” value was determined as 24.45%.

On to `Cn1nc2c(cc1=O)CN(CC(=O)NC1CCCCNC1=O)CC2` (stereo not drawn), for which the “Percent Effect” value is on record as 4.736%. With `O=C(c1ccncc1)N1CCc2[nH]nc(Nc3ccccc3)c2C1`, the “Percent Effect” value is on record as 110.2%. The result for `CCOc1ncnc2c1CCN(C(=O)c1ccncc1F)CC2.O=C(O)C(F)(F)F` reads -6.025%. With `COCC(NC(=O)c1ccc[nH]1)c1cccc(C(F)(F)F)c1` (stereo not drawn) the figure was -9.811%; with `Cc1cnc(N2CCC3(CC2)CC3CNC(=O)N(C)C)nc1` (stereo not drawn), -2.686%. For `Cn1ncc2c(=O)[nH]c(CN3CCC(Cc4ccccc4)CC3)nc21`, the “Percent Effect” value is -8.773%.

As to `CC(=O)N1CCC[C@H]1C(=O)N(C)CCCOc1ccccc1`, the “Percent Effect” value was 16.69%. The result for `CCCc1cc(C(=O)NC(COC)c2ccnn2C)no1` (stereo not drawn) reads 98.08%; that for `CN1CCC(c2cc(C(F)(F)F)n3ccnc3n2)CC1`, 137.1%. For the compound `COc1ccccc1OC1CN(C(=O)CN(C)Cc2ccncc2)C1`, the “Percent Effect” value is on record as -7.187%. For the compound `CN1C(=O)C2(CCN(C(=O)c3ccccc3)CC2)c2cccc(F)c21.Cl`, the “Percent Effect” value is given as 2.069%. The result for `Clc1ccc(CN2CCN(Cn3nccc3-c3cccnc3)CC2)s1` reads 6.087%; that for `CC(=O)c1ccc(N2CCC3(CCC(=O)N(CCCO)C3)CC2)nc1`, -7.997%. Take `O=C(NCCNC1CCN(c2nccs2)CC1)c1cccs1`: the “Percent Effect” value stood at -5.805%. The result for `CN(C)[C@H]1CCN(c2nc(C(C)(C)C)nc3c2cnn3C)C1` reads -2.508%; that for `CCCc1cc(C(=O)NC2CCCCNC2=O)[nH]n1` (stereo not drawn), -7.069%. With `O=C1CC(N(C(=O)CCc2cc(F)ccc2F)C2CC2)C(=O)N1` (stereo not drawn) the figure was 101%; with `COc1ccc(C(=O)N2CCC3(CC2)c2ccccc2[C@@H](N)[C@@H]3O)cc1`, -1.286%; with `O=C([C@H]1C[C@H]2OCC[C@H]2N(C(=O)C2CCOCC2)C1)N1CCCCO1`, -4.541%. With `CC(=O)N1CCCC2(CCN(Cc3ccc(Cl)c(C(F)(F)F)c3)C2)C1` (stereo not drawn) the figure was 13.59%. For the compound `O=C(Cc1ccn[nH]1)Nc1cncc(Br)c1O`, the “Percent Effect” value came out at -6.696%. The result for `CCn1c(C)nnc1SCCNc1nc(C)nc2ncccc12` reads -6.645%. On to `CC(C)C[C@H](N)C(=O)N1CC2(CCNCC2)c2cc(Cl)ccc21.Cl.Cl`, for which the “Percent Effect” value stood at 115.3%. With `CNc1nc(N2CCN(C)C(CCO)C2)nc2c1CCC2` (stereo not drawn), the “Percent Effect” value turned out to be -12.86%. `Cc1n[nH]c(C2CN(C(=O)Cn3ccccc3=O)CCO2)n1` (stereo not drawn): the “Percent Effect” value is recorded as -1.768%. The result for `COCCn1cc(C(=O)N2CCCC2c2cc(C)no2)ccc1=O` (stereo not drawn) reads -14.99%. For `CCC(=O)Nc1cccc(C(=O)NCCC2=CSC3=NCCCN23)c1`, the “Percent Effect” value is 108.7%.

For the compound `CC(C)Nc1nc2c(c(NC3CC3)n1)CN(C(=O)Cc1ccsc1)CC2`, the “Percent Effect” value is listed as -13.92%. As to `COCCN1CCC(C(=O)N(C)Cc2c[nH]c3ccc(C)cc23)C1` (stereo not drawn), the “Percent Effect” value is given as -13.06%.
